Source: PubChem BioAssay (several laboratories)
697 NFkB inh = lowers PMA/ionomycin-induced NF-kB signal in 697 B cells | 697 B-cell NF-kB luciferase reporter, 16 h | inhibition, % at 4 µM | 0.33% of 330,000 active | AID 435022; in the data active = inhibition above about 35%
Jurkat NFkB inh = lowers PMA/ionomycin-induced NF-kB signal in Jurkat cells; PMA/ionomycin-induced NF-kB luciferase reporter, luminescence; inhibition, % at 4 µM; 0.53% of 330,000 active; AID 435003; in the data active = inhibition above about 50%
Gli-Sufu antag = Gli-Sufu pathway antagonism; Sufu-KO-LIGHT fibroblasts, Gli luciferase reporter luminescence; inhibition, % at 5 µM; 0.74% of 340,000 active; AID 588413;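 active = inhibition above about 55%, limit read from the data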;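 also: 0% = DMSO-treated cells and 100% = wells with medium but no cells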
Cardio protect = modulators protecting cardiomyocytes from myocardial damage. H9c2 cardiomyocytes, H2O2 injury protection, ATPLite, 2 h. protection from H2O2 cell death, % at 20 µM. 0.63% of 360,000 active. AID 588492;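 active = compounds giving at least 50% protection of heart cells from peroxide-induced death in the single-dose screen, raw or plate-pattern-corrected value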;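 also: 0% = DMSO wells with peroxide and 100% = DMSO wells without peroxide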
COUP-TFII inh = blocks human COUP-TFII nuclear receptor | inhibition, % at 8.6 µM | AID 686940 | P24468 | HEK293T NGFI-A luciferase reporter, luminescence | 0.7% of 370,000 active;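 active = inhibition above a per-plate cutoff, mean inhibition of test wells between control levels plus 3 SD, cut at about 38% in these data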;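 also: cells cotransfected with COUP-TFII expression vector driving the NGFI-A reporter; 0% = median of COUP-TF2 test wells and 100% = reporter-only cells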
Target sequence (P24468 whole entry, looked up): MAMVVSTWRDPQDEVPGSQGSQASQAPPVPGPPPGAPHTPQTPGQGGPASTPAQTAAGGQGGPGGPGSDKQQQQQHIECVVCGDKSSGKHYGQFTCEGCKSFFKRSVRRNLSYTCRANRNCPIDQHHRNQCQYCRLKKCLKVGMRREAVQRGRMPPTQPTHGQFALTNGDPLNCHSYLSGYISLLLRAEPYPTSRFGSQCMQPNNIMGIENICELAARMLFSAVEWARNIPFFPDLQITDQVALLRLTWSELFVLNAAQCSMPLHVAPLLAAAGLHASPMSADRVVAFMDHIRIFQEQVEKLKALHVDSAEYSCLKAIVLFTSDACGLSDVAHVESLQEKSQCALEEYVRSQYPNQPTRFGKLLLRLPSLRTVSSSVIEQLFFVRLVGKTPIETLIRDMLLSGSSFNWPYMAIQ
TAG inh = triacylglycerol accumulation inhibition. inhibition, % at 12.5 µM. 0.66% of 230,000 active. H9c2 cells, Nile Red lipid (TAG) fluorescence; cells loaded with 200 µM oleic acid;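 active = pattern-corrected inhibition of lipid staining of at least 50% with the nuclear-stain viability signal not falling by more than 50%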;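 also: 0% = DMSO wells and 100% = triacsin C control wells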
Numbers without * were called inactive; . = not tested or not shown. This is a sample that favours compounds with a hit; in the whole collection about 2.6% have one here.

SMILES	697 NFkB inh	Jurkat NFkB inh	Gli-Sufu antag	Cardio protect	COUP-TFII inh	TAG inh
COc1ccc(C(NC(C)=O)c2ccc3cccnc3c2O)c(OC)c1 (stereo not drawn)	-27.4	35.2	54.6	36.5	.	30.2
COc1ccc(OCC(=O)Nc2nc3c(s2)CCCC3)cc1	-7.4	0.8	-14.8	-4.3	-8.9	.
O=C(OC12CCCN(C1)/C(=C/c1cccc(Cl)c1)C2)C1CCCC1 (stereo not drawn)	.	.	.	.	-0.1	.
COc1ccc(-c2csc(NC(=O)c3cccc(N4C(=O)CCC4=O)c3)n2)cc1OC	24.0	5.1	0.8	84.8*	8.2	8.0
CCCCCc1cc(=O)oc2c(C(CCN3CCCC(C)C3)c3ccc(N(C)C)cc3)c(OC)cc(OC)c12 (stereo not drawn)	9.1	18.7	22.2	-31.4	.	107.4*
Cc1ccc(C(=O)CC(=O)COc2ccc(Cl)cc2C)cc1	-5.4	-3.9	-2.7	64.1*	4.8	1.2
COc1ccc(C(=O)Nc2nc(-c3ccccn3)cs2)cc1S(=O)(=O)N1CCOCC1	-1.7	9.5	-2.3	54.4*	0.2	8.6
C[C@@H]1CCN(C2CC2)S(=O)(=O)c2ccc(N3CC[C@@H](O)C3)cc2O1	.	.	.	.	-1.4	.
O=C(N/N=C/c1cccc(O)c1)c1cc(-c2ccc3c(c2)OCO3)n[nH]1	-34.4	-1.4	-7.0	76.5*	-23.2	2.1
COCCCNC(=O)/C(C#N)=C1\N=C(NC(=O)c2cccs2)c2ccccc21	13.3	7.3	-4.2	57.9*	16.2	6.6
CN(Cc1nccn1C)C(=O)c1cc(COc2ccc3ncccc3c2)on1	-2.3	1.7	17.2	-11.6	25.6	-27.7
O=C(c1ccco1)n1c(=S)nc2ccccn21	-80.6	-57.4	4.2	-12.6	-62.0	.
CC(N=Cc1cccc(O)c1O)c1ccccc1 (stereo not drawn)	6.7	-6.6	6.7	58.9*	.	.
CCNC(=O)N1C[C@H]2CON(C)[C@H]2C[C@H]1c1ccc(N2CCCCC2)cc1	.	.	.	.	-2.3	.
Cc1nn(CCC(=O)NNC(=O)Nc2ccccc2F)c(C)c1[N+](=O)[O-]	.	.	.	.	0.3	.
CCOc1cc(CNc2ccc3[nH]c(=O)[nH]c3c2)ccc1OCC(=O)NC(C)(C)C	30.5	11.3	-8.4	56.6*	21.6	10.8
COc1ccc(-c2ccc3c(c2)S(=O)(=O)c2cccc(C(=O)NC[C@@H]4CCCO4)c2C3=O)cc1OC	31.2	3.7	-4.4	63.2*	-3.9	33.3
Cc1ccc(OCc2nnc(SCC(=O)c3ccc4ccccc4c3)n2-c2ccc(Cl)cc2)cc1	.	.	.	.	-0.3	.
O=C(Cn1cnc2ccccc2c1=O)N1CCCCC1	.	.	.	.	1.1	.
C=CCN1C(=O)[C@@H](CC(=O)NCc2cccc3ccccc23)[C@]2(C(=O)OCC)CCCCC/C=C/12	.	.	.	.	9.5	.
COC(=O)[C@]12C[C@H](CC(=O)NCc3cccc4ccccc34)C(=O)N(Cc3ccc(Cl)cc3Cl)C1=C[C@H](C(C)C)O[C@@H]2C1CC1	.	.	.	.	29.7	.
Cc1nc(Oc2ccccc2)c2ccccc2n1	-18.8	-13.9	-8.8	47.7	7.8	.
S=c1[nH]nc(-c2cc(-c3ccccc3)n[nH]2)n1/N=C/C(Br)=C/c1ccccc1	-131.3	33.4	-7.1	-0.2	-0.8	71.6*
CCc1ccc(C(C)NC(=O)c2cc(C)oc2C)cc1 (stereo not drawn)	4.0	3.8	3.4	55.8*	17.9	10.7
O=C(OCc1cn(Cc2cccc(F)c2)nn1)N1CCOCC1	.	.	.	.	9.1	.
SMILES	697 NFkB inh	Jurkat NFkB inh	Gli-Sufu antag	Cardio protect	COUP-TFII inh	TAG inh
COc1ccc2[nH]c3c(c2c1)CCN[C@]31C(=O)N(Cc2cn(Cc3ccccc3)nn2)c2ccccc21	.	.	.	.	-1.1	.
CC(=O)Nc1nc(C2CC2)cc(-c2ccccc2)c1C#N	14.6	24.5	14.2	-8.1	-8.6	-2.7
CCCN1CCCCC(NC(=O)COCc2ccccc2)C1=O (stereo not drawn)	.	.	.	.	13.2	.
N=c1n(Cc2ccccc2)c2ccccc2n1CC(O)COc1ccc(Cl)cc1Cl (stereo not drawn)	-12.6	40.2	55.6*	-20.5	-2.6	.
CCOc1cc(N2CCOCC2)c(OCC)cc1NC(=O)c1nn(CC)c(=O)c2ccccc12	14.8	15.7	40.7	53.9*	-4.1	40.5
Oc1ccc(Br)cc1C=Nc1ccc(Cl)cc1	-13.7	-12.7	-0.1	50.0*	-22.4	-9.9
C=CCNc1oc(-c2ccc(Cl)cc2)nc1C#N	-40.2	8.5	51.6	51.7*	7.2	2.2
CNc1ccccc(C(=O)/C=C/c2ccccc2OC)c1=O	-12.7	5.2	8.4	51.2*	17.7	.
Cc1c(Cl)cnc(NC(=O)COC(=O)c2ccc([N+](=O)[O-])s2)c1Cl	-9.8	-7.9	-9.7	67.6*	21.4	.
O=C(Cn1nnc(-c2ccncc2)n1)Nc1ccc(Cl)cc1	.	.	.	.	-4.6	.
COc1ccc(NC(=O)c2cnn3c(C(F)(F)F)cc(-c4ccco4)nc23)cc1OC	28.9	6.2	11.4	46.0	7.8	5.7
Cc1c(/C(O)=C2\C(=O)C(=O)N(CCN(C)C)C2c2cccnc2)cnn1-c1ccccc1 (stereo not drawn)	28.2	-5.1	1.4	11.2	7.3	-26.5
CCCN(CC(=O)Nc1ccc(F)c(F)c1F)C(=O)CCc1nc2ccccc2c(=O)[nH]1	23.8	-3.8	-1.4	67.5*	2.2	8.2
Cc1ccccc1NC(=O)/C=C/c1ccc([N+](=O)[O-])s1	.	.	78.9*	-16.2	.	.
O=C(c1ccc(S(=O)(=O)N2CCCCCC2)cc1)N1CCN(Cc2ccccc2)CC1	-10.1	6.4	4.1	-1.2	14.9	-2.6
CC(NC(=O)Cn1nc(C(=O)O)c2ccccc2c1=O)c1ccccc1 (stereo not drawn)	1.0	-12.9	-0.9	80.8*	13.2	-5.3
COc1ccc(CNCc2cc3c(C(C)(C)C)nn(-c4ccccc4)c3[nH]c2=O)cc1	-1.7	18.3	0.3	18.0	11.6	.
CCCCc1cc(=O)oc2cc(O)ccc12	10.8	3.4	1.0	52.5*	-2.5	-1.0
O=[N+]([O-])c1ccc(N/N=C\c2cccn2-c2ccccc2)nc1	-109.8	14.0	-0.5	1.2	14.2	55.6*
CCCC(=O)Nc1cc(C)c2c(=O)oc3ccccc3c2n1	7.3	-23.2	7.8	104.5*	23.8	19.5
C#CCOCCOCCOCCNc1nc(N2CCN(C(=O)CCCCCCCCCCNC(=O)Cn3cc(C[C@@H](C)O)nn3)CC2)nc(N2CCN(C(=O)CCCCCCCCCCNC(=O)Cn3cc(C[C@@H](C)O)nn3)CC2)n1	-4.9	9.3	21.2	79.9*	6.7	-20.6
Oc1c(Br)cc(Br)cc1/C=N/c1nc2c(s1)CCCC2	-5.6	-11.8	1.8	59.3*	.	-4.3
COc1cc(-c2cc3nc(NCCc4ccc(S(N)(=O)=O)cc4)ccn3n2)cc(OC)c1OC	.	.	.	85.8*	-43.5	34.2
CCOc1ccc(-c2csc(NC(=O)c3cccc(N4C(=O)CCC4=O)c3)n2)cc1	13.8	10.5	-3.2	26.5	0.4	-3.9
CCCCCCCCN1CN2Cc3ccc(C)cc3C2CS1(=O)=O (stereo not drawn)	.	.	.	.	10.6	.
COc1ccc(OC)c(S(=O)(=O)N/N=C\c2ccc3c(c2)OCO3)c1	-25.1	-28.3	-31.1	-1.9	-7.6	-11.6
